Measured values: ChEMBL document CHEMBL3433997, “St. Jude Leishmania screening dataset” (2016)

What was measured:
Type in all cases: functional
[1] = target: Solute carrier family 2, facilitated glucose transporter member 1 (Homo sapiens) (UniProt P11166); assay: ST_JUDE_LEISH: Cytotoxicity at 2uM final concentration against transgenic Leishmania Mexicana promastigotes LmGLUT1 that are glucose transport deficient and complemented with the human glucose transporter GLUT1. Activity is measured by DNA content using SYBR green in vitro
[2] = target: Hexose transporter 1 (Plasmodium falciparum) (UniProt O97467); assay: ST_JUDE_LEISH: Cytotoxicity at 2uM final concentration against transgenic Leishmania Mexicana promastigotes LmPfHT that are glucose transport deficient and complemented with the Plasmodium falciparum hexose transporter. Activity is measured by DNA content using SYBR green in vitro
[3] = target: Glucose transporter (Leishmania mexicana) (UniProt O61059); assay: ST_JUDE_LEISH: Cytotoxicity at 2uM final concentration against transgenic Leishmania Mexicana promastigotes LmGT2 that are glucose transport deficient and complemented with the L. Mexicana glucose transporter 2. Activity is measured by DNA content using SYBR green in vitro

Sequence of Solute carrier family 2, facilitated glucose transporter member 1 (Homo sapiens) (P11166 whole entry): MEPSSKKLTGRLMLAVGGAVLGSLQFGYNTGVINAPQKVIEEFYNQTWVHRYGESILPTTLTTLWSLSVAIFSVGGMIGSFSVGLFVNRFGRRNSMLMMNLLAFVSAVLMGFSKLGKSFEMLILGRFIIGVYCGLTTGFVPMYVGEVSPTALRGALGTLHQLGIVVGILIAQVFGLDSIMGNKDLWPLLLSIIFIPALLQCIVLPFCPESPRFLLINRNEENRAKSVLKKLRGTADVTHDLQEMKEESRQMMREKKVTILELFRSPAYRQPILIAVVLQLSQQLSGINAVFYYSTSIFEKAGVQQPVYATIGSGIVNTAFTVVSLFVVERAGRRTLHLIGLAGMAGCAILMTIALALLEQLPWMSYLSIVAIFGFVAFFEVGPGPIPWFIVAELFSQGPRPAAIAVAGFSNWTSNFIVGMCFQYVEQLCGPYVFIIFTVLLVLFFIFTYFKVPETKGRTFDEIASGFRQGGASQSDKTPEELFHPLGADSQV

Compound	inhibition [1]	inhibition [2]	inhibition [3]
COc1ccc2nc3cc(Cl)ccc3c(Nc3ccc(O)c(CNC(C)C)c3)c2c1	0.29%	0.43%	2.23%
Nc1nc(N)c2c(ccc3nn(Cc4ccccc4)cc32)n1	-0.49%	0.59%	-0.15%
CCn1c(-c2nc(-c3ccc4c(c3)OCO4)cnc2N)nc2cnccc21	19.7%	12.4%	13.5%
CCN(CCCN1CCCCC1)c1cc(C)nc(Nc2ccc(C)cc2)n1	0%	1.61%	0.31%
CCOc1ccc(C2CCN(CCCCNC(=O)c3ccc(NC(=O)c4ccc(Cl)cc4)cc3)CC2)c(OCC)c1	4.52%	3.34%	2.91%
CC(C)NCc1ccc(-c2ccc(-c3nc4cc(F)ccc4[nH]3)cc2)cc1	7.9%	8.81%	6.75%
COc1ccc(-c2nc3ccc(C)nc3nc2-c2ccc(OC)cc2)cc1	5.17%	3.91%	3.89%
CCC(C)(C)c1ccc(N2C(N)=NC(N)=NC2(C)C)cc1	-2.05%	-1.28%	-2.78%
CN1CCN(c2ccnc3ccc(NC(=O)Nc4ccc5ccccc5c4)cc23)CC1	2.79%	1.63%	2.8%
Clc1ccc(/N=C(/NCCCCCCCN/C(=N\c2ccc(Cl)cc2)Nc2ccc(Cl)cc2)Nc2ccc(Cl)cc2)cc1	0.4%	1.89%	-1.85%
COc1cccc(C2CCN(CCN3CCC(NC(=O)c4ccc(-c5ccc(C(F)(F)F)cc5)cc4)CC3)CC2)c1	4.19%	5.8%	6.6%
COc1cccc2c(Nc3ccccc3C)nc(Nc3ccccc3C)nc12	19.6%	16.8%	4.14%
NC(=O)c1ccccc1OCC(=O)Nc1cccc(-c2ccc(-c3nc4cc(C(F)(F)F)ccc4[nH]3)cc2)c1	4.44%	3.99%	2.79%
